Assay [1] has as its system DLD1. In words: cell viability (CellTiter-Glo) relative to plate median (fraction of plate median); higher = more viable cells. The conditions noted are these: 5 µM; treatment time 24 h; reporter: 7TFP. In outline:
(§1)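 Stable lentiviral TCF/Wnt firefly luciferase reporters (7TFP or TCF4/Wnt) were present in the colorectal cancer cell lines used. These cells received library compounds at a final 5 µM for 24 h, and parallel plates were read for firefly luciferase or CellTiterGlo luminescence. Each well was normalised to the plate median, and the value reported is the mean of two independent replicates.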

The subject of assay [2] is HCT116. The assay is described as above. As to conditions: 5 µM; treatment time 24 h; reporter: TCF4/Wnt. In outline: as §1
Assay [3] has as its system SW480. Described as above. As to conditions: 5 µM; treatment time 24 h; reporter: 7TFP. An outline of the steps:
as §1

The test system of assay [4] is DLD1. In words: TCF/Wnt firefly luciferase reporter signal relative to plate median (fraction of plate median); higher = higher Wnt reporter signal. The conditions noted are these: 5 µM; treatment time 24 h; reporter: 7TFP. In outline: as §1
Assay [5] concerns SW480. Described as above. The conditions noted are these: 5 µM; treatment time 24 h; reporter: 7TFP. An outline of the steps: as §1

± gives the standard deviation of the averaged measurements.

On to `NC(=O)c1ccccc1O`, for which the cell viability in assay [1] turned out to be 1.07 ± 0.014; in assay [2] it was 0.991 ± 0.056; in assay [3] it was 0.972 ± 0.014. The “TCF/Wnt firefly luciferase reporter signal” value was found to be 0.993 ± 0.096 in assay [4] and 0.81 ± 0.12 in assay [5].

Turning to `CO[C@H]1C[C@@H]2CC[C@@H](C)[C@@](O)(O2)C(=O)C(=O)N2CCCC[C@H]2C(=O)O[C@H]([C@H](C)C[C@@H]2CC[C@@H](O)[C@H](OC)C2)CC(=O)[C@H](C)/C=C(\C)[C@@H](O)[C@@H](OC)C(=O)[C@H](C)C[C@H](C)/C=C/C=C/C=C/1C`, the values for the cell viability in assay [1], in assay [2] and in assay [3] were 1.18 ± 0.028, 0.976 ± 0.049 and 1.35 ± 0.11, respectively. For the same compound, the “TCF/Wnt firefly luciferase reporter signal” value in assay [4] came out at 0.838 ± 0.15; in assay [5] it was 1.2 ± 0.21.

For `Cn1c(=O)[nH]c2[nH]cnc2c1=O`, the cell viability was 1.02 ± 0.042 in assay [1], 1.04 ± 0.14 in assay [2] and 1.04 ± 0.072 in assay [3]. Further, the “TCF/Wnt firefly luciferase reporter signal” value in assay [4] is 0.964 ± 0.011; in assay [5], 0.992 ± 0.025.

Regarding `CCN(CC)CCOCCOC(=O)C1(c2ccccc2)CCCC1`, the values for the cell viability in assay [1], in assay [2] and in assay [3] were 1.03 ± 0.13, 0.887 ± 0.1 and 0.916 ± 0.013, respectively. Further, the “TCF/Wnt firefly luciferase reporter signal” value in assay [4] came to 1.12 ± 0.16; in assay [5], 1.04 ± 0.028.

Turning to `Cc1ncc([N+](=O)[O-])n1CCO`, the cell viability in assay [1] amounted to 1.08 ± 0.064; in assay [2], 1.06 ± 0.071; in assay [3], 1.02 ± 0.014. Besides, the “TCF/Wnt firefly luciferase reporter signal” value stood at 1.06 ± 0.042 in assay [4] and 0.964 ± 0.11 in assay [5].

With `C[C@]12CCC(=O)C=C1CC[C@@H]1[C@@H]2[C@@H](O)C[C@@]2(C)[C@H]1CC[C@]2(O)C(=O)COP(=O)(O)O`, the cell viability in assay [1] is 0.949 ± 0.0099; in assay [2], 0.974 ± 0.065; in assay [3], 0.969 ± 0.03. In addition, the “TCF/Wnt firefly luciferase reporter signal” value came out at 1.01 ± 0.025 in assay [4] and 1.07 ± 0.014 in assay [5].

As for `Oc1ccc(/C=C/c2cc(O)cc(O)c2)cc1`, the cell viability was 0.995 ± 0.022 in assay [1], 1.05 ± 0.042 in assay [2] and 1.03 ± 0.098 in assay [3]. The “TCF/Wnt firefly luciferase reporter signal” value in assay [4] worked out at 1.05 ± 0.05; in assay [5], 0.891 ± 0.059.

For `COc1ccc(-c2cc(=O)c3ccccc3o2)cc1`, the figures for the cell viability in assay [1], in assay [2] and in assay [3] were 1 ± 0.066, 0.983 ± 0.11 and 1.03, respectively. Also, the “TCF/Wnt firefly luciferase reporter signal” value in assay [4] was determined as 1.28 ± 0.12; in assay [5] it was 1.13 ± 0.18.

As for `N=C(N)NC(=N)Nc1ccccc1`, the cell viability amounted to 0.96 ± 0.014 in assay [1], 0.969 ± 0.034 in assay [2] and 0.958 ± 0.021 in assay [3]. In addition, the figures for the “TCF/Wnt firefly luciferase reporter signal” value in assay [4] and in assay [5] were 0.946 ± 0.052 and 0.99 ± 0.015, respectively.

As for `CCCCCC(=O)Cc1cc(O)cc(O)c1C(=O)Oc1cc(CC(=O)CCCCC)c(C(=O)O)c(OC)c1`, the values for the cell viability in assay [1], in assay [2] and in assay [3] were 0.992 ± 0.04, 1.01 ± 0.018 and 0.966 ± 0.012, respectively. Besides, the “TCF/Wnt firefly luciferase reporter signal” value in assay [4] is 1.07 ± 0.15; in assay [5] it was 1.14 ± 0.035.

Regarding `O=C(O)/C=C/c1ccc(O)c(O)c1`, the cell viability in assay [1] came out at 0.941 ± 0.046; in assay [2], 1.05 ± 0.05; in assay [3] it was 1.03 ± 0.081. Further, the entries for the “TCF/Wnt firefly luciferase reporter signal” value in assay [4] and in assay [5] were 0.983 ± 0.14 and 1.03 ± 0.035, respectively.

As to `CCCCC(CC)CN=C(N)N=C(N)NCCCCCCNC(N)=NC(N)=NCC(CC)CCCC` (stereo not given), the cell viability in assay [1] was determined as 0.971 ± 0.0057; in assay [2] it was 0.924 ± 0.045; in assay [3], 1.02 ± 0.014. Also, the “TCF/Wnt firefly luciferase reporter signal” value turned out to be 1.14 ± 0.028 in assay [4] and 1.1 ± 0.085 in assay [5].

In the case of `Cc1cc(C)cc(OCC2CNC(=O)O2)c1` (stereo not given), the cell viability in assay [1] came out at 0.964 ± 0.013; in assay [2] it was 1.07 ± 0.1; in assay [3], 0.975 ± 0.05. Moreover, the “TCF/Wnt firefly luciferase reporter signal” value came to 1.02 in assay [4] and 0.957 ± 0.039 in assay [5].

With `O=C(CCCCCCCCCCCCC1CCCC1)Nc1ccc(S(=O)(=O)c2ccc(NC(=O)CCCCCCCCCCCCC3CCCC3)cc2)cc1`, the cell viability in assay [1] turned out to be 1.02 ± 0.062; in assay [2] it was 1.04 ± 0.087; in assay [3], 1.03 ± 0.028. For the same compound, the “TCF/Wnt firefly luciferase reporter signal” value in assay [4] was 1.01 ± 0.12; in assay [5], 1 ± 0.036.

`Nc1ncnc2c1ncn2[C@@H]1O[C@H](CO)[C@@H](O)[C@H]1O`: the cell viability in assay [1] was found to be 1.06 ± 0.014; in assay [2], 1.06 ± 0.09; in assay [3], 1.04 ± 0.035. The figures for the “TCF/Wnt firefly luciferase reporter signal” value in assay [4] and in assay [5] were 1.07 ± 0.17 and 1.15 ± 0.028, respectively.

In the case of `Cc1ccc(C(C)C)cc2c(C)ccc1-2`, the figures for the cell viability in assay [1], in assay [2] and in assay [3] were 1.04 ± 0.057, 1.085 ± 0.0071 and 1.06 ± 0.014, respectively. For the same compound, the results for the “TCF/Wnt firefly luciferase reporter signal” value in assay [4] and in assay [5] were 1 ± 0.14 and 0.894 ± 0.16, respectively.

For the compound `CC1=CCc2c(cc3oc(C)cc(=O)c3c2O)OC1`, the cell viability in assay [1] came to 1 ± 0.084; in assay [2], 1.02 ± 0.033; in assay [3], 1.06 ± 0.071. The “TCF/Wnt firefly luciferase reporter signal” value in assay [4] worked out at 1.18 ± 0.15; in assay [5] it was 1.11 ± 0.085.

As to `CC(C)[C@@H]1CC[C@@H](C)C[C@H]1OC(=O)c1ccccc1`, the cell viability was found to be 1.01 ± 0.025 in assay [1], 1.03 ± 0.057 in assay [2] and 1.06 ± 0.042 in assay [3]. Also, the “TCF/Wnt firefly luciferase reporter signal” value was 1.01 ± 0.19 in assay [4] and 0.996 ± 0.02 in assay [5].

In the case of `COc1ccc(-c2oc3c(CC=C(C)C)c(O[C@@H]4O[C@H](CO)[C@@H](O)[C@H](O)[C@H]4O)cc(O)c3c(=O)c2O[C@@H]2O[C@@H](C)[C@H](O)[C@@H](O)[C@H]2O)cc1`, the cell viability in assay [1] amounted to 1.03 ± 0.014; in assay [2], 1.1 ± 0.085; in assay [3], 0.957 ± 0.048. For the same compound, the “TCF/Wnt firefly luciferase reporter signal” value in assay [4] was 0.977 ± 0.1; in assay [5], 0.974 ± 0.03.

For the compound `COc1ccc2c(c1)c(CC(=O)OCC(=O)O)c(C)n2C(=O)c1ccc(Cl)cc1`, the values for the cell viability in assay [1], in assay [2] and in assay [3] were 0.935 ± 0.073, 0.885 ± 0.082 and 0.952 ± 0.04, respectively. In addition, the “TCF/Wnt firefly luciferase reporter signal” value in assay [4] was 1.05 ± 0.16; in assay [5] it was 1.07 ± 0.028.

Regarding `CC1(C)C[C@@H]2C(=O)CC[C@H]3O[C@]3(C)CC[C@H]21`, the cell viability stood at 1.09 ± 0.057 in assay [1], 1.01 ± 0.073 in assay [2] and 1.02 in assay [3]. For the same compound, the “TCF/Wnt firefly luciferase reporter signal” value in assay [4] worked out at 1.03 ± 0.047; in assay [5], 0.985 ± 0.036.

For `Cc1cc(O)c2c(c1O)C(=O)c1c(O)cc(C)c(O)c1C2=O`, the cell viability in assay [1] worked out at 0.979 ± 0.019; in assay [2], 0.968 ± 0.1; in assay [3] it was 0.986 ± 0.063. The “TCF/Wnt firefly luciferase reporter signal” value in assay [4] is 0.964 ± 0.039; in assay [5], 1.01 ± 0.014.

Turning to `CCN(CC)CC(=O)Nc1c(C)cccc1C`, the cell viability in assay [1] stood at 1.05; in assay [2] it was 1.1 ± 0.021; in assay [3], 1.02 ± 0.021. The “TCF/Wnt firefly luciferase reporter signal” value in assay [4] stood at 1.06 ± 0.05; in assay [5], 1.03 ± 0.021.

As for `CCCCCCCCCc1ccc(OCCOCCOCCOCCOCCOCCOCCOCCOCCO)cc1`, the cell viability was found to be 0.985 ± 0.064 in assay [1], 0.947 ± 0.036 in assay [2] and 0.998 ± 0.032 in assay [3]. Moreover, the entries for the “TCF/Wnt firefly luciferase reporter signal” value in assay [4] and in assay [5] were 1 ± 0.18 and 0.904 ± 0.088, respectively.

With `FC(F)(F)c1ccccc1-n1ccnc1`, the results for the cell viability in assay [1], in assay [2] and in assay [3] were 1.02 ± 0.04, 1.01 ± 0.017 and 1 ± 0.026, respectively. Besides, the “TCF/Wnt firefly luciferase reporter signal” value in assay [4] came out at 1.03 ± 0.064; in assay [5], 0.912 ± 0.14.

Turning to `COc1ccc2c(c1)OCC(Cc1ccc(O)c(OC)c1)C2=O` (stereo not given), the cell viability in assay [1] was 0.99 ± 0.014; in assay [2], 1.04 ± 0.07; in assay [3] it was 0.915 ± 0.049. The “TCF/Wnt firefly luciferase reporter signal” value in assay [4] is 0.887 ± 0.066; in assay [5] it was 0.971 ± 0.084.

Turning to `CN(C)[C@@H]1C(O)=C(C(N)=O)C(=O)[C@@]2(O)C(O)=C3C(=O)c4c(O)cccc4[C@@](C)(O)[C@H]3C[C@@H]12`, the figures for the cell viability in assay [1], in assay [2] and in assay [3] were 0.988 ± 0.074, 1.04 ± 0.093 and 1 ± 0.024, respectively. Also, the “TCF/Wnt firefly luciferase reporter signal” value was found to be 0.911 ± 0.11 in assay [4] and 0.839 ± 0.031 in assay [5].
